High-throughput results deposited in PubChem BioAssay by National Center for Advancing Translational Sciences (NCATS).
FMDV antiviral = blocks foot and mouth disease virus; Potency, µM (highest dose often 57.9 µM), for inactives: top-dose activity change, negative = inhibition, actives largely listed as inhibitors; AID 1159524; FMDV antiviral cell-based qHTS; 410,000 tested, 1.2% active; calls by dose curve; tested in HEK293T cells; also: read-out not given here; potency is read from the fitted curve at half-maximal effect; nearly all actives have a fitted effect of over 45% in size
LASV entry inh = inhibitors of Lassa virus binding or cell entry; AID 540256; 300,000 tested, 1.2% active; Potency, µM (top dose mostly 37.9 µM), for the others: at the top dose activity change, negative = inhibition, hits mostly inhibitors; Lassa virus pseudotype entry inhibition, cell reporter; calls by dose curve; tested in HEK293 cells; also: potency is read from the fitted curve at half-maximal effect; nearly all actives have a fitted effect of over 50% in size
VACV Venus inh = vaccinia inhibition (Venus reporter). 330,000 tested, 0.46% active. Vaccinia virus Venus reporter expression, fluorescence. Potency, µM (highest dose often 36.5 µM), without a hit: at the top dose activity change, negative = inhibition, usual class: inhibitors; calls by dose curve; tested in A549 cells; also: potency is read from the fitted curve at half-maximal effect; nearly all actives have a fitted effect of over 30% in size
HCMV antiviral = human cytomegalovirus inhibition; activity change, negative = inhibition, % at 57.5 µM; HFF cells, HCMV-luciferase reporter, 72 h; stronger effect = lower value; 410,000 tested, 4.5% active; in the data active = activity change below about -60%; inconclusive = no clear call, values can overlap the other calls; inactive = above about -39%
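Two-dose cell screen: HFF monolayers treated with compounds and infected with luciferase-expressing HCMV at 1 PFU/cell, 72 h at 37C, then lysed for luciferase measurement.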
VACV mCherry inh = vaccinia inhibition (mCherry reporter); Vaccinia virus mCherry reporter infection, fluorescence; Potency, µM (doses to about 36.5 µM), for the others: at the highest dose activity change, negative = inhibition, hits mostly inhibitors; 310,000 tested, 0.63% active; calls by dose curve; tested in A549 cells; also: potency is read from the fitted curve at half-maximal effect; nearly all actives have a fitted effect of over 35% in size
MARV entry inh = blocks Marburg virus binding to or entry into cells. 300,000 tested, 1.8% active. Potency, µM (highest dose often 37.8 µM), inactives show at the top dose activity change, negative = inhibition, most hits filed as inhibitors. Marburg virus pseudotyped entry inhibition, cell reporter; calls by dose curve; tested in HEK293 cells; also: potency is read from the fitted curve at half-maximal effect
* = called active by the depositor; ! = not active in a repeat; [ ] = dose if it differs, or a comment. Rows were chosen to be rich in hits. Some 6.5% of all compounds tested hit in one or more screens of this group. % is scaled to controls: 0 for no effect and ±100 for the full control effect.

`CN(C)CC(=O)Nc1nc(-c2ccccc2)cs1` gave FMDV antiviral 28%, LASV entry inh -18%, VACV Venus inh -11%, HCMV antiviral 113, VACV mCherry inh -5% and MARV entry inh 15%.
Screening Cc1ccc(OCC(=O)NC(=S)Nc2ccccn2)c(Br)c1 returned FMDV antiviral 16µM*, LASV entry inh inconclusive, VACV Venus inh -10%, HCMV antiviral -63*, VACV mCherry inh inactive and MARV entry inh inconclusive.
Cc1nc2ccn(Cc3cccnc3)c(=O)c2cc1C(=O)NCc1ccc(Cl)cc1 was read as FMDV antiviral -15%, LASV entry inh inconclusive, VACV Venus inh -5%, HCMV antiviral -19 and VACV mCherry inh inactive.
For C[C@H](CO)N1C[C@H](C)[C@@H](CN(C)Cc2ccc(F)cc2)Oc2ncc(Br)cc2C1=O the results were FMDV antiviral -22%, VACV Venus inh -10%, HCMV antiviral -15 and VACV mCherry inh -14%.
For O=C(Nc1nc(-c2ccccn2)cs1)c1ccc(Cl)s1 the results were FMDV antiviral -8%, VACV Venus inh inconclusive, HCMV antiviral -96* and VACV mCherry inh 3.2µM*.
For NC(CCc1ccccc1)c1csc(NC(=O)Nc2cccc(C(F)(F)F)c2)n1 (stereo not drawn) the results were FMDV antiviral -23%, VACV Venus inh inconclusive, HCMV antiviral -98* and VACV mCherry inh inconclusive.
Screening O=C(NCCCc1ccccc1)c1cncc(Br)c1 returned FMDV antiviral 54% and HCMV antiviral -28.
Screening Cc1ccc2ccc3ccc(C)nc3c2n1 returned FMDV antiviral -24%, VACV Venus inh -17%, HCMV antiviral -94* and VACV mCherry inh -23%.
COc1ccc(Cn2c(SCC(=O)N3CCN(c4ccc(F)cc4)CC3)nc3ccccc32)cc1 was read as FMDV antiviral 0%, VACV Venus inh -16%, HCMV antiviral -67*, VACV mCherry inh -10% and MARV entry inh -29%[46.1 µM].
NC(=O)N/N=C/c1c(Sc2nnnn2-c2ccccc2)nc2ccccn2c1=O was read as FMDV antiviral inconclusive and HCMV antiviral -73*.
Screening CC1=NN(c2nc(-c3ccc(C)cc3)cs2)C(=O)C1N=Nc1ccccc1O (stereo not drawn) returned FMDV antiviral -21%, LASV entry inh inconclusive, VACV Venus inh 438%, HCMV antiviral -102*, VACV mCherry inh 1% and MARV entry inh inconclusive.
CCCCNC(=O)N1c2ccccc2CC1C (stereo not drawn) was read as FMDV antiviral 8%, LASV entry inh -17%[46.1 µM], VACV Venus inh -19%, HCMV antiviral 30, VACV mCherry inh inactive and MARV entry inh 8%[46.1 µM].
Screening O=C(c1ccoc1)N1CCOc2ccc(CN3CCC(Oc4cccnc4)CC3)cc2C1 returned FMDV antiviral 1%, VACV Venus inh 11% and VACV mCherry inh -7%.
For O=C(CSc1nnc(-c2ccc3c(c2)OCO3)o1)Nc1ncc(Cl)cc1Cl the results were FMDV antiviral 5%, LASV entry inh 5%, VACV Venus inh -16%, HCMV antiviral -61*, VACV mCherry inh -14% and MARV entry inh -8%.
`C=CS(=O)(=O)c1c2cc(OC)ccc2nc2ccc(OC)cc12` gave FMDV antiviral 28µM*, LASV entry inh inconclusive, VACV Venus inh inconclusive, HCMV antiviral inconclusive, VACV mCherry inh inconclusive and MARV entry inh inconclusive.
For O=C1O[C@H](Nc2ccc(Br)cn2)c2ccccc21 the results were MARV entry inh 5%.
For C(=C\c1ccco1)/c1ccc2ccccc2n1 the results were FMDV antiviral -69%, LASV entry inh inconclusive, VACV Venus inh 9%[7.34 µM], HCMV antiviral 191, VACV mCherry inh inactive[7.34 µM] and MARV entry inh 2.8µM*.
CC(C)(C)c1ccc(C(=O)Nc2ccc(NC(=O)c3ccco3)cc2)cc1 was read as LASV entry inh -1%, VACV Venus inh inconclusive, HCMV antiviral -83*, VACV mCherry inh -23% and MARV entry inh -8%.
For C=C1C=C(C(F)F)n2ncc(C(=O)N3CCN(c4ccccn4)CC3)c2N1 the results were VACV Venus inh -16% and VACV mCherry inh 4%.
`O=C(CSc1nnc(-c2ccc(F)cc2)o1)Nc1ccc(S(=O)(=O)N2CCCC2)cc1` gave FMDV antiviral -13%, LASV entry inh 2%, VACV Venus inh 5%, HCMV antiviral 57, VACV mCherry inh -12% and MARV entry inh -7%.
For COc1cccc2cc(C(=O)N3CC(C)OC(C)C3)c(=O)oc12 (stereo not drawn) the results were FMDV antiviral -20% and HCMV antiviral 21.
Screening CCC(C(=O)NCCCN1CC(C)CC(C)C1)n1nc(C)c2sc3ccccc3c2c1=O (stereo not drawn) returned FMDV antiviral 0% and HCMV antiviral -73*.
Screening Fc1ccccc1-c1nnc2ccc3ccccc3n12 returned FMDV antiviral -17%, LASV entry inh 9%[46.1 µM], VACV Venus inh -16%, HCMV antiviral 46, VACV mCherry inh inactive and MARV entry inh 2%[46.1 µM].
Cc1c(C)c2cc(Cl)c(O)c(CN3CCC[C@@H](C)C3)c2oc1=O was read as MARV entry inh 0%.
Screening CCOc1ccccc1CNC(=O)c1cc2occc2n1C returned FMDV antiviral 1%, VACV Venus inh -14%, HCMV antiviral -31 and VACV mCherry inh inconclusive.
O=C(Cn1c(=O)c2cccn2c2ccc(F)cc21)Nc1cccc(F)c1 was read as FMDV antiviral -14%, LASV entry inh 1%[46.1 µM], VACV Venus inh -5%, HCMV antiviral 11 and VACV mCherry inh -3%.
`C=CCNC(=O)c1ccc(-c2nc(-c3ccccc3)cs2)cc1` gave FMDV antiviral 21%, LASV entry inh inconclusive, HCMV antiviral 39 and MARV entry inh inconclusive.
Cc1cc(NC(=O)CSc2nc3ccccc3c(=O)n2C(C)c2ccccc2)no1 (stereo not drawn) was read as FMDV antiviral -24%, LASV entry inh 2.5µM*, VACV Venus inh -23%, HCMV antiviral inconclusive and MARV entry inh 3.2µM*.
Cn1cc(Cc2ccc(C(=O)N3CCOCC3)cn2)c2ccccc21 was read as HCMV antiviral 4.
Screening N=c1sccn1CC(=O)Nc1ccc(S(=O)(=O)N2CCOCC2)cc1 returned FMDV antiviral -2%, LASV entry inh -6%, VACV Venus inh -27%, HCMV antiviral -63*, VACV mCherry inh inconclusive and MARV entry inh 0%.
